Only some compounds are listed: those with a hit (about 2.4% of all), similar ones and a draw of the others.
Pol kappa inh-1: blocks human DNA polymerase kappa activity; Q9UBT6; purified Pol kappa, fluorescent DNA synthesis assay, 10 min; Potency, µM (top dose mostly 107 µM), without a hit: at the top dose activity, negative = inhibition, most hits filed as inhibitors; hit rate 0.53% among 400,000; AID 588579; note: % is set by controls: 0 for no effect and ±100 for the full control effect
Target sequence (Q9UBT6 whole entry, looked up): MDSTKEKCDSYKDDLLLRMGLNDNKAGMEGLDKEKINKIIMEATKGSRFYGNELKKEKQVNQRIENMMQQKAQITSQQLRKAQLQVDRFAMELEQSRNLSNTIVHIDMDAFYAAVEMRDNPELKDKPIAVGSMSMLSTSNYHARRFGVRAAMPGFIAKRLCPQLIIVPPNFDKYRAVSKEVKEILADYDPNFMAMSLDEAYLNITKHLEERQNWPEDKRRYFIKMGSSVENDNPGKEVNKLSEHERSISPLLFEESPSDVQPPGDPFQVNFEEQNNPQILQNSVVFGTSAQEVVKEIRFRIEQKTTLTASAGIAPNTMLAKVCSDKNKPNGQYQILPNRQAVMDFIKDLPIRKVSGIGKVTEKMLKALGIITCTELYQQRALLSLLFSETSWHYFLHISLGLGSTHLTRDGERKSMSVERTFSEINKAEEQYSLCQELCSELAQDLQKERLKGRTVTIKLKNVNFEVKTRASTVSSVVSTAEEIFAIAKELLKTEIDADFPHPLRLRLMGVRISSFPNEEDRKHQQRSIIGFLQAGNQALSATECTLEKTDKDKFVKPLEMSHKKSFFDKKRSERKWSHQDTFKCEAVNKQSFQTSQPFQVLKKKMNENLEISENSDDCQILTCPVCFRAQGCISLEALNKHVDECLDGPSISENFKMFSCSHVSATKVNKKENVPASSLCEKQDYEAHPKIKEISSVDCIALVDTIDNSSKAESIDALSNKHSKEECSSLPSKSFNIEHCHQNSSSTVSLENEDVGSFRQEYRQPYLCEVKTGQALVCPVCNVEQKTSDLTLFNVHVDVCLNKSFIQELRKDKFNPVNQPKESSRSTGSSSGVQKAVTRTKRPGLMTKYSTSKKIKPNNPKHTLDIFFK
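Inhibition of 10 nM Pol kappa is measured by a fluorescent read-out at 0 and 10 min following addition of 50 nM substrate (final), with a 15-min room-temperature compound preincubation.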
FEN1 inh: inhibitors of human flap endonuclease 1; AID 588795; P39748; Potency, µM (titrated, usually from 114 µM), for inactives: at the highest dose activity change, negative = inhibition, actives largely listed as inhibitors; Recombinant FEN1 flap cleavage, fluorescence, 15 min; hit rate 0.35% among 390,000; note: % is set by controls: 0 for no effect and ±100 for the full control effect; nearly all actives have a fitted effect of over 65% in size
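Concentration–response screening of FEN1 (10 nM): 15 min compound preincubation at room temperature, reaction started with 50 nM substrate and read at 0 and 15 min. Corrected, normalized data were fitted by a four-parameter Hill equation.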
PGK inhibitor: blocks T. brucei phosphoglycerate kinase; Potency, µM (top dose mostly 57.5 µM), for inactives: at the top dose activity change, negative = inhibition, most hits filed as inhibitors; AID 602233; hit rate 0.043% among 380,000; PGK/GAPDH coupled, Kinase-Glo luminescence, 60 min; P07378; note: % is set by controls: 0 for no effect and ±100 for the full control effect; nearly all actives have a fitted effect of over 60% in size
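Luminescent ATP detection (Kinase-Glo Plus) follows a 60-minute room-temperature incubation, with wells lacking PGK as controls. Buffer: 100 mM TEA (pH 7.6), 5 mM MgCl2, 0.01% Tween-20. Coupling enzyme GAPDH (100 nM final) supplies unstable 1,3-BPG in-well.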
POLB inh: DNA polymerase beta (human) inhibition. P06746. Pol beta primer extension/strand displacement, fluorescence kinetic. Potency, µM (top dose mostly 114 µM), inactives show top-dose activity change, negative = inhibition, usual class: inhibitors. hit rate 1.3% among 340,000. AID 485314; note: % is set by controls: 0 for no effect and ±100 for the full control effect
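Enzyme-only controls used 10 nM Pol beta; buffer lacking enzyme served as negative control. Compound preincubated 15 min, then 50 nM substrate added; 0 and 10 min reads at room temperature.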
Pol eta inh-1: inhibitors of human DNA polymerase eta; hit rate 1.2% among 390,000; Q9Y253; Potency, µM (series often up to 114 µM), for inactives: top-dose activity change, negative = inhibition, most hits filed as inhibitors; recombinant Pol eta, fluorescent DNA replication assay; AID 588591; note: % is set by controls: 0 for no effect and ±100 for the full control effect
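Pol eta at 10 nM preincubated with compounds 15 min at room temperature; reaction started with fluorescent substrate (50 nM final) and read kinetically at 0 and 10 min.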
POLI inh: DNA polymerase iota (human) inhibition; Q9UNA4; Pol iota fluorescent replication assay, 10 min; Potency, µM (titrated, usually from 115 µM), inactives show top-dose activity, negative = inhibition, most hits filed as inhibitors; hit rate 1% among 390,000
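Fluorescent replication assay read twice, at 0 min and 10 min after adding 50 nM (final) substrate. Enzyme (10 nM) and compounds were first incubated 15 min at room temperature; enzyme-free buffer wells were negative controls.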
Pol kappa inh-2: Pol kappa (human) inhibition, cherry-pick confirmation. shares compounds with Pol eta inh-1. purified Pol-kappa, fluorescent strand-displacement substrate. Potency, µM, actives largely listed as inhibitors. hit rate 76% among 920. AID 720501
Pol eta inh-2: confirmation of human DNA polymerase eta inhibitors | shares compounds with Pol eta inh-1 | Pol eta primer extension, TAMRA/BHQ fluorescence, 10 min | Potency, µM, actives largely listed as inhibitors | hit rate 64% among 2,600 | AID 720502
* marks the source's active call; other numbers are inactive results; i = inactive; ? = inconclusive; . = no result given; [ ] = another dose, or the depositor's remark. Calls come from the whole dose curve; as a rule, active = well fitted curve in the direction sought with a large enough effect; inconclusive = small, poorly fitted or top-dose-only effect, or another doubt; inactive = no such curve, though single readings can be large; an effect the other way counts as inactive or inconclusive. Potency is the fitted concentration of half-maximal effect.

SMILES	Pol kappa inh-1	FEN1 inh	PGK inhibitor	POLB inh	Pol eta inh-1	POLI inh	Pol eta inh-2	others
CSC1=NSC2=NC(=O)/C(=C\c3coc4ccccc4c3=O)C(=N)N12	?	79µM*	-1%	25µM*	13µM*	?	?
O=C(O)c1ccc(Cl)c(S(=O)(=O)Nc2ccc3cn[nH]c3c2)c1	?	-12%	-17%	22µM*	18µM*	?	?
COc1ccccc1-c1cc2nc(C)c(CCC(=O)NCCc3ccc(SC)cc3)c(C)n2n1	-13%	-3%	1%	-2%	-23%	0%	.
CC(/C=C1\SC(=S)N(NS(=O)(=O)c2ccc(C)cc2)C1=O)=C\c1ccccc1	-14%	?	-15%	40µM*	40µM*	?	?
O=c1c(C(c2ccc(O)cc2)c2c(O)nc3n(c2=O)CCS3)c(O)nc2n1CCS2	-40%	-2%	-3%	3%	20µM*	-26%	?
COc1cc(CN(C(=O)c2cccc(C)c2)c2ccccn2)cc(OC)c1OC	5%	-2%	-2%	-1%	-17%	24%	.
CN(Cc1ccccc1)C(=O)C1CCN(S(=O)(=O)c2cc([N+](=O)[O-])ccc2Cl)CC1	-6%	0%	2%	-2%[57.1 µM]	-11%	?	.
CCCN(CCC)CCCNC(=O)C1CCN(c2nc3ccc(CC)cc3s2)CC1	-15%	-5%	-3%	2%	8%	-8%	.
CSCC[C@H](NC(=O)[C@H](CC(C)C)NC(=O)[C@H](Cc1c[nH]c2ccccc12)NC(=O)[C@H](CCC(N)=O)NC(=O)[C@@H](NC(=O)[C@H](Cc1ccccc1)NC(=O)[C@H](CC(=O)O)NC(=O)[C@H](CCC(N)=O)NC(=O)[C@H](C)NC(=O)[C@H](CCCNC(=N)N)NC(=O)[C@H](CCCNC(=N)N)NC(=O)[C@H](CO)NC(=O)[C@H](CC(=O)O)NC(=O)[C@H](CC(C)C)NC(=O)[C@H](Cc1ccc(O)cc1)NC(=O)[C@H](CCCCN)NC(=O)[C@H](CO)NC(=O)[C@H](Cc1ccc(O)cc1)NC(=O)[C@H](CC(=O)O)NC(=O)[C@H](CO)NC(=O)[C@@H](NC(=O)[C@H](Cc1ccccc1)NC(=O)[C@@H](NC(=O)CNC(=O)[C@H](CCC(N)=O)NC(=O)[C@H](CO)NC(=O)[C@@H](N)Cc1cnc[nH]1)[C@@H](C)O)[C@@H](C)O)C(C)C)C(=O)N[C@@H](CC(N)=O)C(=O)N[C@H](C(=O)O)[C@@H](C)O	-11%[60.1 µM]	.	.	.	.	.	.
N#Cc1ccccc1Cn1c(=O)n(Cc2ccc(C(=O)NCc3ccco3)cc2)c(=O)c2sccc21	-26%	5%	-5%	?	-15%	-6%	.
O=C1OC(c2ccccc2)=N/C1=C\C=C\c1ccco1	-18%	-12%	-3%	4%	3%	?	.
COc1ccccc1C(=O)Nc1nc2ccc(S(C)(=O)=O)cc2s1	-12%	11%	i	5%	-4%	-6%[58.9 µM]	.
O=C(CCc1nnc2ccc(NCc3ccco3)nn12)Nc1ccccn1	5%	7%	?	?	28µM*	20%	?
CC1(C)OC(=O)C(=Cc2ccc(-c3ccc(Cl)c(C(=O)O)c3)o2)C(=O)O1	40µM*	?	-16%	?	10µM*	?	27*
COc1ccc(/C=N/Nc2ncnc3c2[nH]c2ccccc23)c(OC)c1OC	-19%	1%	-9%	?	?	?	.
Cc1cc(N)n(-c2ccc(Oc3ccccc3)c(S(=O)(=O)O)c2)n1	?	7%	-7%	14µM*	18µM*	?	.	Pol kappa inh-2=?
CN(C)c1ccc(CCc2ccnc3ccccc23)cc1	-15%	-5%	.	.	.	3%	.
CCCOc1ccc(C(=O)N(Cc2ccco2)Cc2ccco2)cc1	-6%	-2%	i	9%	?	-1%	.
CCn1nc(CC(=O)Nc2ccc(-n3cnnn3)c(C)c2)c2ccccc2c1=O	5%	-2%	-3%	19%	-19%	-6%	.
O=c1c(C(c2c(O)nc3n(c2=O)CCS3)c2cccc3ccccc23)c(O)nc2n1CCS2	40µM*	-4%	-12%	?	22µM*	?	?
CC(/C=N/n1c(-c2ccncc2)n[nH]c1=S)=C\c1ccco1	50µM*	?	-4%	-15%	?	20µM*	?
COC(=O)Nc1ccc(Cl)c(Cl)c1	14%[60.1 µM]	.	.	.	.	.	.
Cc1ccc(NC(=O)C(C)OC(=O)c2cc(=O)[nH]c3ccccc23)cc1S(=O)(=O)N1CCOCC1 (stereo unspecified)	89µM*	-4%	-7%	.	18µM*	25µM*	?
COC(=O)CC(=O)CSc1nc2cc(C(=O)NCC(C)C)ccc2c(=O)n1CCc1ccccc1	-6%	21%	-7%	-8%	-8%	-5%	.
Cc1cccc(-c2n[nH]c(=S)n2/N=C/C=C/c2ccco2)c1	45µM*	?	-12%	?	79µM*	13µM*	?
SMILES	Pol kappa inh-1	FEN1 inh	PGK inhibitor	POLB inh	Pol eta inh-1	POLI inh	Pol eta inh-2	others
Cc1ccc2nc(CN3CCN(S(=O)(=O)c4ccc(F)cc4)CC3)oc2c1	-11%[60.1 µM]	11%	-3%	0%	-12%	-10%	.
CCOC(=O)Cc1csc(-n2sc3ccccc3c2=O)n1	-28%	?	-11%	?	40µM*	-17%	?
COc1cc(/C=C/C(=O)c2ccc(NS(=O)(=O)c3ccc(C)cc3)cc2)ccc1OC(F)F	-9%	-12%	-5%	-1%	?	-19%	.
CCOC(=O)c1c2c3c(cccc3n(C)c1=O)C(=O)c1ccccc1-2	-29%	?	3%	?	?	?	.
O=C1c2cc(O)cc(O)c2C(=O)c2c1cc(O)c([C@@H](CO)CCO)c2O	79µM*	?	-22%	.	45µM*	?	?
CCC(C)(C)C1CCc2c(sc(NC(=O)c3ccccc3C(=O)O)c2C#N)C1 (stereo unspecified)	-33%	-1%	-4%	-34%	?	26%	.	Pol kappa inh-2=?
O=C(COC(=O)CCC(=O)c1ccc(Cl)cc1)NCc1ccco1	?	-3%	?	35µM*	25µM*	45µM*	76*
O=C(CSc1ccccc1)NCc1ccco1	-12%	-7%	-2%	4%	?	-8%	.
O=C(Cc1nnc(NC(=O)c2ccccc2)s1)N/N=C\c1ccc(O)c(O)c1	3.2µM*	?	?	7.1µM*	3.2µM*	2.2µM*	38*	Pol kappa inh-2=9.5*
O=c1c(O)c(-c2ccccc2)oc2cc(O)cc(O)c12	14%	-9%	i	.	-18%	46%	.
O=C(O)c1ccc(C=C(c2nc3ccccc3s2)c2nc3ccccc3s2)cc1	-11%	0%	-7%	0%	40µM*	?	?
Cc1cc(=O)oc2cc(OCC(=O)NC(Cc3c[nH]c4ccc(O)cc34)C(=O)O)c(Cl)cc12 (stereo unspecified)	?	-26%	-3%	?	25µM*	71µM*	?
CS(=O)(=O)c1ccc(C(=O)OCC(=O)N2CCc3ccccc32)cc1[N+](=O)[O-]	-3%	-3%	.	.	.	1%	.
CC(=O)Nc1c(C)nn(-c2ccccc2)c1N1CCC(C(=O)Nc2cccc(C(F)(F)F)c2)CC1	-7%[60.1 µM]	-18%	5%	5%	-5%	-15%	.
O=C(Cc1ccc(Br)cc1)Nc1ncc([N+](=O)[O-])s1	-5%	-20%	-4%	?	?	?	?	Pol kappa inh-2=?
